Data from PubChem BioAssay AID2315 (National Center for Advancing Translational Sciences (NCATS), 2010).
The campaign covered roughly 290,000 compounds. About 27,000 (9.3%) were called active. The full list was thinned out, with actives kept by preference. Values without a mark were called inactive. No stated cut-off is given here; in the data, active means inhibition mostly above about 28% (no sharp cut-off); inactive means mostly below about 43%.

Experiment: A qHTS for Small Molecule Inhibitors of Shiga Toxin; further: 0% is about no effect
Details: Vero cells, Shiga toxin protein synthesis inhibition reporter; at 38.7 µM, active compounds read high

SMILES | inhibition
CCCn1c2ccccc2c2cnn(CC(=O)NCCCN3CCCCC3CC)c(=O)c21 (stereo not drawn) | -4.97%
COc1cccc(NC(=O)Nc2nnc(N3CCCCC3C)s2)c1 (stereo not drawn) | 53.2% (active)
CC(Oc1ccc(F)cc1)C(=O)N1CCN(c2ncccn2)CC1 (stereo not drawn) | -12.5%
COc1ccc(C(=O)/C=C/c2ccc(OC3CSC3)cc2)cc1 | 2.97%
NS(=O)(=O)c1ccc(NC(=S)NNC(=O)c2cccs2)cc1 | 107% (active)
Cc1c(NC(=O)Nc2cccc([N+](=O)[O-])c2)c(=O)n(-c2ccccc2)n1C | -5.21%
CCn1ccnc1CNC(=O)CC1C(=O)NCCN1Cc1ccc(F)cc1Cl (stereo not drawn) | -5.69%
Cc1ccc(-n2c(C)cc(C(=O)CSc3nnc4ccccn34)c2C)cc1 | 48.6% (active)
COc1ccccc1/C=C/C(=O)NC(=S)N1CCOCC1 | 106% (active)
CCc1ccccc1S(=O)(=O)Cc1ccc(C(=O)NCCc2ccccc2)o1 | 6.5%
Cc1ccn(-c2cccc(-n3ccc(C)n3)n2)n1 | 132% (active)
CN(C(=O)COc1ncnc2c1cnn2-c1ccccc1)C1CCCCC1 | 20.6%
O=C(NCc1cccnc1)c1cccc(-c2cc3ccccc3oc2=O)c1 | 13.7%
COc1cc(C2CC(=O)c3cnc(NC(C)=O)nc3C2)cc(OC)c1OC (stereo not drawn) | 21.5%
COc1cnc(-c2ccccn2)nc1Oc1ccc(C(C)(C)C)cc1 | 1.11%
Cc1cc(C)cc(C(=O)OCC(=O)NCCNC(=O)COC(=O)c2cc(C)cc(C)c2)c1 | 22.3%
COc1ccc(NC(=O)c2ccc(C#CC(C)(C)O)cc2)cc1 | 28%
CC(=O)c1cccc(NC(=O)COc2ccc(S(=O)(=O)N3CCOCC3)cc2)c1 | -10.1%
CCOc1cc(-c2noc(CCCC(=O)NC3CCCCC3)n2)ccc1OC | -9.28%
COc1ccc(-c2nc(SCC(=O)N3CCCC3)n[nH]2)cc1 | 38.5%

SMILES | inhibition
O=C(NNC(=S)NC1CC2CCC1C2)c1ccc(Cl)cc1 (stereo not drawn) | 12.4%
COc1ccc(CCNC(=O)CCc2cn(C)c3ccccc23)c(OC)c1 | -3.65%
COc1ccc(CCNS(=O)(=O)c2cn(C)nc2C)cc1 | 16.1%
Cc1ccc(/C=N/NC(=O)CN2CCN(Cc3ccccc3)CC2)s1 | 14.8%
O=C(Nc1nc2ccccc2s1)c1ccc2c(c1)OCO2 | 39.2% (active)
COc1cccc(NC(=O)COC(=O)CCOc2ccccc2OC)c1 | -8.03%
CCOC(=O)C1=C(c2ccccc2)NC(=S)NC1c1ccc(Cl)cc1 (stereo not drawn) | -13.4%
COc1nc(-c2ccc(Cl)cc2)ccc1-c1noc(-c2cccs2)n1 | -10.5%
COc1ccc(CN2CC(C(=O)NCCc3ccc(Cl)cc3)CC2=O)cc1 (stereo not drawn) | -11.7%
CN1CCN(S(=O)(=O)c2ccc(NC(=S)NC(=O)C3CC3)cc2)CC1 | 11.7%
Cc1n[nH]c(C)c1S(=O)(=O)N1CCCC(C(=O)Nc2ccc(Br)cc2)C1 (stereo not drawn) | 3.93%
Cc1occc1C(=O)NNC(=S)NCC(C)C | -8.32%
CCc1cc(C(N)=O)c(NC(=O)c2ccc(OC)cc2)s1 | 33.1% (active)
CC(NC(=O)c1cc(=O)[nH]c2ccccc12)c1ccc(F)cc1F (stereo not drawn) | 9.23%
CCOc1ccc(NC(=O)CCC(=O)NNC(=O)NC2CCCCC2)cc1 | -9.72%
O=C(Cc1cccc2ccccc12)Nc1ccc2oc(-c3ccccc3)nc2c1 | 74.8% (active)
COCCN1CCn2c(nc3cc(NS(C)(=O)=O)ccc32)C1 | -2.98%
CCCOC(=O)c1cc2ccccc2oc1=O | 18.4%
Cc1ccc(S(=O)(=O)N(C)CC(=O)OCC(=O)Nc2ccccc2)cc1 | 10.4%
O=C(NCCCN1CCOCC1)c1cc(-c2cccc(O)c2)on1 | 23.1%

SMILES | inhibition
Cc1ccc(NC(=O)COc2ccc(/C=C3/NC(=O)NC3=O)cc2)cc1 | 8.39%
Nc1ccc2nn(-c3ccc(Cl)cc3)nc2c1 | 99% (active)
CC(=O)N(c1ccc2oc(=O)sc2c1)S(=O)(=O)c1ccc(C)cc1 | -13.9%
CC1CCN(C(=S)NC(=O)c2ccccc2Br)CC1 | 14.3%
COc1ccc(CNc2nccs2)cc1 | -0.77%
COc1cccc(OC)c1C(=O)N1CCN(Cc2cccnc2)CC1 | 11.9%
O=C(Nc1ccncc1)c1ccc(Cl)c([N+](=O)[O-])c1 | -0.478%
O=c1oc2ccccc2c(NC2CCCCC2)c1NS(=O)(=O)c1ccc(Cl)cc1 | -3.24%
Cc1cc(S(=O)(=O)Nc2ccc(C(=O)NCC(c3ccco3)N3CCCC3)cc2)ccc1F (stereo not drawn) | -11.6%
C/C(=N\Nc1ncc(Cl)cc1Cl)c1ccc(S(=O)(=O)NCc2ccco2)cc1 | 144% (active)
CCn1c(Cc2ccc(OC)cc2)nnc1SCC(=O)Nc1ccc(N2CCOCC2)cc1 | 1.72%
COc1ccc(C2=NN(C(=O)CCC(=O)O)C(c3cccs3)C2)cc1OC (stereo not drawn) | -6.96%
COc1ccc(C(C(=O)NC2CCCC2)N(CCCO)C(=O)Cn2nnc(-c3ccc(C)o3)n2)cc1 (stereo not drawn) | -6.08%
Cn1c(=O)[nH]c(=O)c2c1nc(Br)n2CCCCSc1nc2ccccc2o1 | 39.4%
O=C(CN1C(=O)S/C(=C\c2ccccc2Cl)C1=O)NC1C=CS(=O)(=O)C1 (stereo not drawn) | -2.51%
COc1ccc2cc(S(=O)(=O)Nc3ccccn3)ccc2c1 | -1.18%
CN(Cc1ccccc1)c1nc2c(c(=O)[nH]c(=O)n2C)n1CCSc1nc2ccccc2[nH]1 | -8.47%
COc1cccc(C(O)Cc2nc3ccccc3n2C)c1OC (stereo not drawn) | 10.7%
